Hits are enriched below; roughly 1.7% of the tested compounds scored in any of these assays.
Vif imaging: blocks HIV Vif function; AID 602346; HEK293T cells, Vif self-association by quenched fluorescence, imaging, 24 h; inhibition, % at 7.49 µM; hit rate 0.35% among 340,000; in the data active = inhibition above about 50%, passing the limit was not always enough; inconclusive = no clear call, values can overlap the other calls; inactive = below about 31%
CFTR F508del cor: CFTR F508del correction in bronchial cells. CFBE cells, YFP halide quenching; stimulated with forskolin plus potentiator P3; % fluorescence drop versus neutral controls. activity (quench increase), % at 7.58 µM. AID 720511. hit rate 0.36% among 350,000;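 active = mean added fluorescence quench of at least 8% versus neutral control, with both replicates also reaching 8%; inconclusive = only one of the mean or replicate conditions met; inactive = mean below 8% and not both replicates reaching 8%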;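 also: cells transiently co-express mutant CFTR-F508del with the halide-sensitive YFP; corrector assay measuring rescue of mutant channel to the surface after 24 h compound exposure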
FGF22 binding-1: FGF22 (human) thermal shift binding | recombinant FGF22 thermal shift, SYPRO orange fluorescence; percent of sucrose octasulfate shift, DMSO zero | activity (Tm shift, normalised), % at 9.99 µM | hit rate 1.5% among 340,000;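 active = mean Tm shift, scaled 0 neutral to 100 positive control, at about 1.3% or above, every replicate too, limit read from the data; inconclusive = no clear call, values can overlap the other calls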
Target sequence (Q9HCT0 whole entry, looked up): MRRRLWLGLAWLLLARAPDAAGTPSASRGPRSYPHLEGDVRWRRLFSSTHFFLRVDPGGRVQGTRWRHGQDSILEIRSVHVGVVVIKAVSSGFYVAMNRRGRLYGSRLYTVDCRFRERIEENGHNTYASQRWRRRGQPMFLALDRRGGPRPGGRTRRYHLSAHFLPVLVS
FGF22 binding-2: binds human FGF22 shifting its melting temperature. shares compounds with FGF22 binding-1. hit rate 2% among 1,000. recombinant FGF22 thermal shift, SYPRO orange fluorescence. thermal shift activity, °C (ΔTm) at 38 µM;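 active = fitted rise in melting shift crosses a set limit at or below the top valid dose tested; inconclusive = flat fit at mid-level activity, or a poor quality fit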
TSA no protein: counter-screen for FGF22 binders: compound-only thermal shift, no protein; shares compounds with FGF22 binding-1; compound-only SYPRO orange thermal shift counter-screen; AC50, µM (highest dose often 38 µM); hit rate 2% among 1,000;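 active = rising signal whose fitted curve reaches the 0.54 level within the top valid dose, showing a melting point, actives reach about 13 µM in these data; inactive = the rest, including activity in the opposite direction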; also: value is where the raw curve crosses a fixed level and not half-maximal
Starred values were filed as active, the others as inactive; [ ] = remark or other dose.

Screening C[C@@H]1CN([C@H](C)CO)C(=O)c2cc(NS(=O)(=O)c3ccc(Cl)cc3)ccc2O[C@@H](C)CCCCO[C@@H]1CN(C)Cc1ccc(Cl)c(Cl)c1 returned CFTR F508del cor 2 and FGF22 binding-1 1.
For OC[C@@H]1[C@H](c2ccc(-c3cccnc3)cc2)[C@@H]2CN(Cc3ccccn3)CCCCN12 the results were CFTR F508del cor -2, FGF22 binding-1 1.4*, FGF22 binding-2 0.018 and TSA no protein inactive.
`c1ccc2c(NC3CCCC3)nnc(NC3CCCC3)c2c1` gave Vif imaging 18.
For O=c1c(Cl)c(O)c2cccc3c4ccccc4n1c23 the results were Vif imaging -5, FGF22 binding-1 2.3*, FGF22 binding-2 0.16 and TSA no protein inactive.
Screening Cc1ccc(S(=O)(=O)N(C)C[C@H]2Oc3ccc(NC(=O)Cc4ccccc4)cc3C(=O)N([C@H](C)CO)C[C@H]2C)cc1 returned CFTR F508del cor 1 and FGF22 binding-1 0.
For O=C(Nc1cc(F)cc(F)c1)c1ccc(NCCc2ccccc2)c([N+](=O)[O-])c1 the results were Vif imaging inactive.
`C[C@@H]1CN([C@@H](C)CO)C(=O)Cc2cc(N(C)C)ccc2O[C@@H]1CN(C)Cc1ccc(Oc2ccccc2)cc1` gave CFTR F508del cor -2 and FGF22 binding-1 0.
For COc1ccc(S(=O)(=O)N2CCN(CCOc3ccc(Br)cc3)CC2)cc1OC the results were Vif imaging -18, CFTR F508del cor -1 and FGF22 binding-1 0.
Screening COCC(=O)Nc1ccc2c(c1)[C@@H]1C[C@@H](CC(=O)NCc3ccccn3)O[C@@H](CO)[C@@H]1O2 returned CFTR F508del cor -6, FGF22 binding-1 1.3*, FGF22 binding-2 0.018[42 µM] and TSA no protein inactive.
Screening CCN(C[C@H]1N[C@@](CC)(C(=O)OC)[C@H]2C(=O)N(C)C(=O)[C@@H]12)C(=O)c1ccc(F)cc1 returned Vif imaging 9, CFTR F508del cor 1 and FGF22 binding-1 1.
For N#Cc1ccc(NC(=O)Nc2cccc(C#N)c2)cc1 the results were Vif imaging 1, CFTR F508del cor 5, FGF22 binding-1 1.9* and TSA no protein 6.4µM*.
For O=C(Nc1ccccc1)N1C[C@@H]2[C@H](c3ccccc31)[C@@H](CO)N2C(=O)c1ccccn1 the results were CFTR F508del cor 0 and FGF22 binding-1 -2.
CCOC(=O)[C@@H]1[C@H]2COc3cc(OC)ccc3[C@H]2N2C(=O)N(c3ccc(C)cc3)C(=O)[C@]12C was read as Vif imaging -5, CFTR F508del cor 1, FGF22 binding-1 1.6*, FGF22 binding-2 0.055 and TSA no protein inactive.
Cc1ccc(CN2CCN(Cc3cnc(N4CCOCC4)s3)CC2CCO)o1 (configuration not stated) was read as Vif imaging 1 and FGF22 binding-1 0.
Screening C[C@@H]1CN([C@@H](C)CO)C(=O)c2cc(NS(=O)(=O)c3ccccc3)ccc2O[C@@H](C)CCCCO[C@@H]1CN(C)C(=O)c1ccccc1 returned CFTR F508del cor 2 and FGF22 binding-1 0.
`CC(=O)Nc1cccc(C(=O)N2CCC(n3nccc3NC(=O)CC(C)C)CC2)c1` gave Vif imaging -23, CFTR F508del cor 0, FGF22 binding-1 1.5*, FGF22 binding-2 0.01 and TSA no protein inactive.
Screening C[C@@H]1CN([C@H](C)CO)C(=O)Cc2cc(NC(=O)Cc3ccccc3)ccc2O[C@H]1CN(C)C(=O)Nc1ccc(F)cc1 returned CFTR F508del cor 2 and FGF22 binding-1 0.
For NS(=O)(=O)c1ccc(CCNC(=O)c2cc(-c3ccccc3)nc3ccccc23)cc1 the results were Vif imaging -2.
Screening O=C(NN=Cc1ccc(O)cc1)C(=O)NN=Cc1ccc(O)cc1 returned Vif imaging -7, CFTR F508del cor 2 and FGF22 binding-1 0.
For CCOC1=C2[C@H](c3ccccc3)N(S(=O)(=O)c3ccccc3)C[C@H]2n2c(=O)n(-c3ccccc3)c(=O)n2C1 the results were Vif imaging 10, CFTR F508del cor 1 and FGF22 binding-1 0.
Cc1noc(C)c1S(=O)(=O)Nc1ccc2c(c1)C(=O)N([C@H](C)CO)C[C@@H](C)[C@@H](CN(C)C(=O)Nc1ccccc1)OCCCC[C@@H](C)O2 was read as CFTR F508del cor -2 and FGF22 binding-1 -1.
